{"source": "PubChem BioAssay (NCI)", "note": "Compounds without any hit were thinned out: in the full panel of roughly 83,000, 20% have a hit.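 Single-concentration screen, 48 h exposure, 96-well plates. Endpoint: percent growth. Below 10 = active.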 Values without a mark were called inactive. Active and inactive are the calls of the source.", "data": [{"tested_on": "MDA-MB-468 breast", "experiment": "NCI-60 one-dose screen, 48 h (100 = growth as untreated, 0 = no growth, -100 = all killed)", "settings": "10 µM unless noted", "values": [{"compound": "O=S(=O)(NCCNc1nccc(-n2cnc3ccccc32)n1)c1ccc(Cl)cc1", "growth": "101%"}, {"compound": "C=C(C)[C@@H]1CC[C@]2(C)[C@H](C=CC3=C4C[C@@](C)(CO)CC[C@]4(C)CC[C@]32C)[C@@]1(C)CCCN", "growth": "-62.1% (active)"}, {"compound": "COc1cccc(-c2nc(-c3ccc(NC(=O)OC(C)C)cc3)[nH]c2-c2ccnc(Br)c2)c1", "growth": "18.2%"}, {"compound": "CN(C)CC1C(=O)O[C@H]2[C@H]1CC/C(COC(=O)c1cc3ccccc3[nH]1)=C\\CC[C@@]1(C)O[C@@H]21", "note": "(stereo not given in full)", "growth": "-59.8% (active)"}, {"compound": "Oc1ccc(CCCCCCc2ccc(O)cc2)cc1", "growth": "99.5%"}, {"compound": "CN1CCN(c2ccc(Nc3c4ccccc4nc4ccccc34)cc2)CC1", "growth": "102%"}, {"compound": "CC(O)COc1ccc(-c2ccccc2)cc1", "note": "(stereo not given)", "growth": "102%"}, {"compound": "Fc1ccc(C2CC(c3cccc(Nc4ccncc4)c3)=NN2c2cc(Cl)cc(Cl)c2)cc1", "note": "(stereo not given)", "growth": "37.6%"}, {"compound": "CNC(=S)N/N=C/CSC/C=N/NC(=S)NC", "growth": "66.8%"}, {"compound": "Cc1ccccc1C1N=C2Oc3ccccc3C=C2C(=O)N1", "note": "(stereo not given)", "growth": "21.8%"}, {"compound": "Cc1cc(Br)ccc1-n1cc(C#N)c(N)c1C(=O)c1ccc(Br)cc1", "growth": "93.4%"}, {"compound": "COC(=O)CCCCCN=Cc1c(O)c(O)c(C(C)C)c2cc(C)c(-c3c(C)cc4c(C(C)C)c(O)c(O)c(C=NCCCCCC(=O)OC)c4c3O)c(O)c12", "growth": "26.3%"}, {"compound": "O=[N+]([O-])c1ccc(N/N=C/c2c(O)ccc3ccccc23)nc1", "growth": "36.9%"}, {"compound": "COc1cc2cc(NCc3cccc(Cl)c3)nc(C)c2cc1OC", "growth": "46.6%"}, {"compound": "COC(=O)c1cc(-c2ccc(Cl)c(Cl)c2)[nH]c(=O)c1C#N", "growth": "99.6%"}, {"compound": "COC(=O)[C@H](Cc1cn(C)cn1)NC(=O)[C@H](CC(C)C)NC(=O)Nc1cc(C(F)(F)F)cc(C(F)(F)F)c1", "growth": "-72.1% [100 µM] (active)"}, {"compound": "COc1cccc(CCC2CCCN(c3cc(C)nc(N)n3)C2)c1", "note": "(stereo not given)", "growth": "26.1%"}, {"compound": "C/C(=N\\NC(=S)N1CC2CCC(CC2)C1)c1ccccn1", "growth": "-14.9% (active)"}, {"compound": "COc1ccc(NC2=C(Cl)C(=O)c3nc(C)ccc3C2=O)cc1OC", "growth": "58.1%"}, {"compound": "Cn1ccnc1C(=O)/C=C/c1ccc(CNC(=O)c2ccc(Cl)cc2)cc1", "growth": "-14.5% (active)"}, {"compound": "Cc1[nH]c(=S)[nH]c(=O)c1C", "growth": "112%"}, {"compound": "O=C1NN(C(=O)c2ccc(O)cc2)C(c2ccccc2)=N/C1=C\\c1cn(-c2ccccc2)nc1-c1ccccc1", "growth": "110%"}, {"compound": "CCN(CC)C(=S)SC(SC(=S)N(CC)CC)C(=O)c1nnn(-c2ccc([N+](=O)[O-])cc2)c1C", "growth": "102%"}, {"compound": "CC(C)CSc1nc(-c2ccc(F)cc2)c(C#N)c(N2CCCCC2)n1", "growth": "101%"}, {"compound": "CCn1cnc2c1c(=O)[nH]c(=O)n2CC1CCC(CNS(=O)(=O)c2ccc(OC3CCOCC3)c(F)c2)CC1", "note": "(stereo not given)", "growth": "30.5%"}, {"compound": "CC(C)OCc1cc(CN2CCN(c3cccc(Cl)c3)CC2)c(O)c2ncccc12", "growth": "-15.4% (active)"}, {"compound": "ClC(Cl)c1nc(-c2ccccc2)n2nc(-c3ccccc3)cc2n1", "growth": "-52.3% (active)"}, {"compound": "CCCCCCCCCCCCCCCCNC(=O)Nc1ccc2ccccc2c1", "growth": "94.3%"}, {"compound": "C=C1CC[C@@H]2[C@](C)(COC(C)=O)[C@H](OC(C)=O)CC[C@@]2(C)[C@@H]1CC(Nc1ccc(S(=O)(=O)Nc2nccc(C)n2)cc1)C1=CCOC1=O", "note": "(stereo not given in full)", "growth": "-45.8% (active)"}, {"compound": "Cn1c(SCC(=O)c2ccco2)nc2ccccc2c1=O", "growth": "5.9% (active)"}, {"compound": "CCCCC(CCCCCC(CCCC)NCc1ccc2c(c1)OCO2)NCc1ccc2c(c1)OCO2", "note": "(stereo not given)", "growth": "-90.7% (active)"}, {"compound": "CCCCOc1nc2ccccc2cc1/C=C/c1cc(/C=C/c2cc3ccccc3nc2OCCCC)n(-c2ccccc2)n1", "growth": "104%"}, {"compound": "Cc1nc2sccn2c1-c1csc(Nc2cccc(Cl)c2C)n1", "growth": "-13% (active)"}, {"compound": "C=C[C@@H]1CCC/C=C/[C@@H]2C[C@H](O)C[C@H]2[C@H](O)/C=C/C(=O)O1", "growth": "-46.6% (active)"}, {"compound": "CCCCCCCCCCCCCCCCC1CC(=O)OC1=O", "note": "(stereo not given)", "growth": "119%"}, {"compound": "COc1ccc2c(c1)C(=O)c1c-2c(OCCN(C)C)nc2cc(OC)c(OC)cc12", "growth": "81.6%"}, {"compound": "CCOC(=O)N[C@H]1CCc2cc(OC)c(OC)c(OC)c2-c2ccc(SC)c(=O)cc21", "growth": "-36.8% (active)"}, {"compound": "O=C(N/N=C\\c1ccc(Cl)cc1)c1ccc2nc(-c3ccc(Br)cc3)[nH]c2c1", "growth": "-34.9% (active)"}, {"compound": "C=C1C(=O)O[C@H]2[C@H]1CC/C(COC(=O)OCCCCCOC(=O)OC/C1=C/CC[C@@]3(C)O[C@H]3[C@H]3OC(=O)C(=C)[C@@H]3CC1)=C\\CC[C@@]1(C)O[C@@H]21", "growth": "-38.5% (active)"}, {"compound": "CC(=O)O[C@H]1CC[C@@]2(C)C(=CC[C@@H]3[C@@H]2CC[C@]2(C)C(c4cccnc4)=CC[C@@H]32)C1", "growth": "26.5%"}]}]}
